Assay results: PubChem BioAssay AID687014 (The Scripps Research Institute Molecular Screening Center, 2013)
The whole screen tested about 370,000 compounds, of which about 6,800 (1.8%) were called active. This excerpt belongs to a sample that is enriched for actives. A number with no mark means an inactive call.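 The calls were made as follows: active = activation above a cutoff set at the mean of all screened compounds plus 3 SD (cut at about 10% in these data); inactive = the rest.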

system: Nuclear hormone receptor DAF-12 (Heterodera glycines), GAL4 fusion; assay: hgDAF-12 GAL4 fusion reporter activation – cell-based, luminescence, HEK293, UAS-luciferase, primary screen (AID 687014); conditions: HEK293 GAL4-hgDAF12 UAS-luciferase reporter, agonist luminescence; at 6.8 µM; hits give high values; normalized to butyrate control;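 also: 0% = DMSO wells and 100% = sodium butyrate wells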

SMILES	activation
O=C(Oc1ccc([N+](=O)[O-])cc1)c1ccc2ccccc2n1	3.74%
CCOC(=O)[C@]12CCCC=C1N(Cc1ccc(OC)cc1)C(=O)[C@@H]2CC(=O)NCc1cccs1	-4.41%
CCCCC(=O)N[C@@H]1CC[C@@]23CCCN2C(=O)CCC[C@H]3[C@H]1C	0.52%
CCOC(=O)c1cccc(NC(=O)CN(C)S(=O)(=O)c2ccc(-c3cocn3)s2)c1	1.77%
COC(=O)c1cccc(Cn2ccc3ccc(-c4ccc5ccn(C(=O)c6ccccc6C)c5c4)cc32)c1	0.42%
C[C@H](O)[C@@H]1C(=O)N2CCc3c([nH]c4c(-c5ccc6c(c5)OCO6)cccc34)[C@@H]2C[C@@H]1N(C)C(=O)c1ccco1	2.82%
Cc1ccc(OCc2nc3ccccc3n2C)cc1	13.2% (active)
CC1CCN(C(=O)c2ccc3c(=O)n4c(nc3c2)CCCCC4)CC1	1.69%
Cc1ccnc(NC(=O)C2CCN(S(=O)(=O)c3c(C)c(C)cc(C)c3C)CC2)c1	14.9% (active)
O=C(CN1CCCc2ccccc21)NCc1ccc(F)cc1	1.21%
Cc1nn(C(=O)c2ccoc2C)c(N)c1-c1ccccc1	12.5% (active)
C#CCN(C[C@@H]1[C@@H](OC(=O)NC2CC2)[C@@H](OC(=O)NC2CC2)Cn2c(=O)ccc(=O)n21)S(=O)(=O)c1ccc(C)cc1	-1.94%
CC(C)(C)OC(=O)N(Cc1ccccc1)Cc1ccc(OCc2cccc(NC(=O)c3ccccc3)c2)cc1	3.23%
O=C(NCCS(=O)(=O)N1CCN(c2ccccc2F)CC1)c1ccc(Br)o1	0.09%
O=C(Nc1ccccc1Cl)/C(Cl)=C(\Cl)S(=O)c1ccccc1 (stereo unspecified)	-20.1%
c1ccc(-c2ccc3c(c2)NC(C2Nc4cc(-c5ccccc5)ccc4O2)O3)cc1 (stereo unspecified)	-0.29%
COc1ccc(C2CC(c3ccccc3)=NN2C(=O)c2ccc(Cl)c([N+](=O)[O-])c2)cc1 (stereo unspecified)	-2.91%
CCn1c(SCCC(C)C)nnc1-c1c[nH]c2ccccc12	-2.13%
CC(C)NC(=S)N1CCN(S(C)(=O)=O)CC1	2.81%
O=S1(=O)c2ccc(Br)cc2-n2nncc2CN1Cc1cccc(Cl)c1	6.32%
Cc1c(C(=O)Nc2ccccn2)oc2ccc(Br)cc12	11.2% (active)
CCN1C(=O)[C@@H]2[C@@H](c3ccc(-c4cccc(Cl)c4)cc3)N3CCC[C@@]3(C(=O)OC)[C@@H]2C1=O	-0.28%
Cc1nonc1NC(=O)c1oc2ccccc2c1C	4.37%

SMILES	activation
CC(C)CC(=O)N1CCC(O)(CS(=O)(=O)Cc2ccccc2)CC1	-2.29%
CNCC(O)CN1CCN(c2ccccc2OC)CC1 (stereo unspecified)	-4.94%
O=C(c1ccccc1)c1ccc(-c2ccccc2C(=O)NC2CCCCN(Cc3ccc(Cl)cc3)C2=O)cc1 (stereo unspecified)	3.48%
CCOC(=O)c1sc(/N=C/Nc2nc(C)c(C(=O)OCC)s2)nc1C	0.82%
COc1ccc(Cn2ccc3ccc(-c4ccc5ccn(Cc6ccccc6C)c5c4)cc32)cc1	8.22%
Cc1cccc(Cn2cnc3c(N)c(C)c(C)cc32)c1	-4.28%
COc1ccc(-c2cn3ccc(C)cc3n2)cc1	14.2% (active)
O=C1C(=O)N(Cc2ccc(-c3ccsc3)cc2)c2ccc(OC(F)(F)F)cc21	-4.58%
CCCCCCc1cc2cc(-c3nnc(-c4cccc(OC)c4)o3)c(=O)oc2cc1O	4.05%
c1csc(-c2nnc(COc3ncnc4sccc34)o2)c1	1.72%
Oc1cccc2ccc(/C=C/c3ccc(Br)s3)nc12	20.9% (active)
CNc1cncc(-c2cccc(C(=O)N3CCOCC3)c2)n1	-2.58%
CC(=O)N1CC2(C)CN(C(C)=O)CC(C)(C1)C2=O	1.11%
C=CCN=C1NC(c2cccc(C(F)(F)F)c2)C(C(=O)OC)=C(C)N1C (stereo unspecified)	1.38%
O=c1c2ccccc2nc2n1C(CSc1ccc(Cl)cc1)CN2 (stereo unspecified)	-1.24%
CCOC(=O)[C@]12CCCC=C1N(CCCOC)C(=O)[C@@H]2CC(=O)N1CCOCC1	0.45%
Cc1ccc(CN2CCCCC(NC(=O)C3CCCCC3)C2=O)cc1 (stereo unspecified)	-1.5%
Cc1cc(C)nc(Nc2n[nH]c(-c3ccccc3N)n2)n1	12.2% (active)
N#Cc1ccc(N2Cc3ccccc3/C2=N/C(=O)Nc2ccc(Cl)cc2)cc1	2%
COc1ccc(Cn2cc(COC(=O)N(C)Cc3ccccc3)nn2)cc1	2.67%
O=C(COc1cccc(F)c1)Oc1ccc(C(=O)c2ccccc2)cc1	3.93%
COC(=O)N/N=C/c1cn(CCCOc2ccc(C)cc2)c2ccccc12	15% (active)
N#CC1(Nc2ccc(-c3ccc(Cl)cc3)cc2)CCCC1	13.3% (active)

SMILES	activation
CCC(C(=O)NC(C)(C)C)n1c(-c2ccccc2)nc2ccccc21 (stereo unspecified)	0.22%
COc1ccc(NC(=O)COC(=O)c2ccncc2)c(OC)c1	-1.12%
C=CCc1c(C)nc2cc(-c3ccccc3)[nH]n2c1=O	11.2% (active)
Cc1nc2ccc(S(=O)(=O)N(C)CC(=O)NC(C)c3ccccc3)cc2s1 (stereo unspecified)	-1.17%
O=C(NCc1cccs1)C1CCCN(S(=O)(=O)c2ccc([N+](=O)[O-])cc2)C1 (stereo unspecified)	-1.45%
COc1ccc(CCNC(=O)CSc2nc3c([nH]2)c(=O)n(C)c(=O)n3C)cc1	0.07%
CCN(c1ccccc1)S(=O)(=O)c1cc(C(=O)NCc2ccccn2)ccc1C	0.44%
COc1ccc(CN(C)Cc2nc3cc(OC)c(OC)cc3c(=O)[nH]2)c(OC)c1	-1.81%
CCOC(=O)[C@@]12CCC3=C1N(CCC3)C(=O)[C@H](CC(=O)N1CCN(C(=O)c3ccco3)CC1)C2	-0.79%
Cc1ccc(NC(=O)CC2C(=O)N(Cc3ccccc3)C(=S)N2NC(=O)c2cccc(F)c2)c(C)c1 (stereo unspecified)	-3.58%
CC(=O)OC[C@@H]1CN(Cc2ccccc2)C[C@H](n2cnc3c(NCc4ccco4)ncnc32)O1	1.43%
COc1ccc(-n2c(COc3ccc(C)cc3)nnc2SCC(=O)Nc2ccc(Oc3ccccc3)cc2)cc1	3.51%
Brc1ccc(C2CC(c3ccccc3)=Nc3ccccc3N2)cc1 (stereo unspecified)	17.3% (active)
COc1ccc(C(NC(=O)C2CCN(CCCc3ccccc3)CC2)c2cccs2)cc1 (stereo unspecified)	-0.24%
CC(=O)c1ccc(NC(=O)c2sc3nc4n(c(=O)c3c2C)CCCCC4)cc1	6.99%
COc1ccc(C(=O)OCCN2CCN(C3CN(Cc4cn(Cc5ccccc5F)nn4)S(=O)(=O)C3)CC2)cc1OC (stereo unspecified)	-1.46%
CCOc1ccc(Oc2c(Cl)cnn(-c3ccc(C)cc3)c2=O)cc1	1.52%
O=C(NN=Cc1ccccc1)c1ccccc1	12.9% (active)
C=CCN1C(=O)[C@@H](CC(=O)N2CCN(C(=O)c3ccco3)CC2)[C@]2(C(=O)OC)CCCCC=C12	0.44%
O=C(c1cnn(-c2ccc(Cl)cc2)c1)c1ccccc1O	18.6% (active)
O=C(NCc1ccc(Cl)cc1)C1CCCN(c2nc3ccccc3o2)C1 (stereo unspecified)	-0.62%
COc1ccc(C=C2CCC3C(CCCC34OCCO4)C2=O)cc1 (stereo unspecified)	2.78%
CC(C)[C@@H](C)/C=C/[C@@H](C)[C@H]1CC[C@@H]2[C@]1(C)CCC1[C@]23C=C[C@]2(C[C@@H](O)CC[C@]12C)N(c1ccc([N+](=O)[O-])cn1)O3 (stereo partly specified)	0.26%

SMILES	activation
CCCC[C@H]1C2CC(OC(=O)NCc3ccccc3)C(C2)[C@H]2CCCCN21 (stereo partly specified)	-3.36%
Cc1ccc2nc(-c3ccc(SCC(=O)Nc4cc(C)on4)nc3)[nH]c2c1	15.3% (active)
C=CCN1[C@@H](Cc2ccccc2)COc2cccc(N3CCSCC3)c2S1(=O)=O	3.43%
CC(=O)c1ccccc1NC(=O)COC(=O)C1COc2ccccc2O1 (stereo unspecified)	24.1% (active)
COC(=O)C1=C(C)N(Cc2ccc(F)cc2)C(=S)NC1c1cccc(Cl)c1 (stereo unspecified)	-2.2%
C=C(C)C#CC(Cc1ccccc1)N(CC1CC1)/C(N)=N/C(=O)OCc1ccccc1 (stereo unspecified)	1.8%
COc1ccc(/C=C2\N=C3CCCN3C2=O)cc1	13% (active)
CC(C)(C)c1ccc(/C=C/C(=O)Nc2ncccn2)cc1	16.6% (active)
O=C(NCc1ccccc1)[C@H]1CCCN1C(=O)[C@H]1CCCN1C(=O)N1CCOCC1	-0.79%
COc1ccccc1C(=O)NC1CCCCN(C(C)C)C1=O (stereo unspecified)	2.92%
O=C(CCc1ccccc1F)N1CCN(c2ccccc2)CC1	0.77%
Nc1ncnc2c1ncn2[C@@H]1O[C@H](C(=O)N[C@@H](CCc2ccccc2)C(=O)NCC(=O)N2CCOCC2)[C@@H](O)[C@H]1O	1.87%
N#Cc1c(NC(=O)C2CC(Cl)=CCC2C(=O)O)sc2c1CCCCC2 (stereo unspecified)	-1.72%
NC(=O)c1ncn([C@@H]2O[C@H](C(=O)O)[C@@H](O)[C@H]2O)n1	1.3%
COC(=O)c1ccc(CSc2nnc(NC(C)C)s2)cc1	-0.67%
CC(C)Cc1cc(C(=O)Nc2cc(Br)ccc2O)no1	6.04%
COC(=O)C(NC(C)=O)(Nc1nc2c(s1)CCCC2)C(F)(F)F (stereo unspecified)	-0.75%
CCCNC(=O)c1cc2c(c(-c3cccc(-c4ccc(C#N)cc4)c3)n1)[C@@H](CCO)N(C(=O)CC)C2	-0.02%
O=[N+]([O-])c1ccc2c(c1)C(O)n1nc(-c3ccccc3)nc1S2 (stereo unspecified)	-1.58%
O=C(COC(=O)c1ccc(O)cc1O)NNC(=O)c1cccs1	0.57%
CCOC(=O)C1CCCN(C(=O)c2cc(-c3cccs3)oc2C)CC1 (stereo unspecified)	-2.05%
Cc1cnc(NC(=O)c2ccccn2)s1	16.5% (active)
